HSV augment = increases HSV replication in cells | HSV replication augmentation in cells, fold increase | maximum fold increase | 220,000 tested, 0.005% active; in the data active = maximum fold increase above about 1.5; tested in PC3 cells
INS promoter inh = TRM-6 insulin promoter activity inhibition; TRM-6 cells (human fetal islet line), insulin promoter-eGFP reporter, imaging; reporter expression induced with tamoxifen; inhibition, % at 2 µM; 130,000 tested, 0.9% active; AID 1273;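 active = inhibition above the mean plus 3 SD, with well images judged a real hit on visual review, cut at about 60% in these data, passing the limit was not always enough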
HMGR II inh = blocks class II HMG-CoA reductase of Enterococcus faecalis; 190,000 tested, 0.41% active; purified E. faecalis HMGR, NADPH absorbance 340 nm kinetic; inhibition, % at 10 µM; AID 1066;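 active = inhibition above a set limit, the median over all tested compounds plus 3 SD, cut at about 9.5% in these data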;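 note: enzyme runs in reverse so mevalonate oxidation gives rising NADPH absorbance; 0% = complete reaction with DMSO and 100% = background rate lacking mevalonate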
Insulin prom up = MIN6 insulin promoter up-regulation | 190,000 tested, 0.3% active | MIN6 insulin promoter-GFP reporter, high-content imaging; hits give high values | z-score at 5 µM | AID 1625;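 active = z-score above 3 at 5 µM with at least 500 cells counted in the well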
* marks the source's active call; other numbers are inactive results; i = inactive; · = not tested or not shown. Sampled rows, rich in hits. Any-hit rate of the full collection: about 1.1%.

SMILES	HSV augment	INS promoter inh	HMGR II inh	Insulin prom up
O=C(NNC(=O)C1CCCO1)c1ccc(F)cc1 (centres undefined)	i	33.3	2.1	0.09
COc1ccc(-c2nc(N3CCC(C)CC3)[nH]c(=O)c2C#N)cc1	i	71.4*	-1.5	0.66
COC(=O)N1CCN(CCc2ccccc2)CC1	i	·	12.8*	0.9
COc1ccc(F)cc1C(=O)C1CCCN(Cc2c(C)n(C)n(-c3ccccc3)c2=O)C1 (centres undefined)	i	·	-0.7	·
COc1ccc(/C=C(\NC(=O)c2ccccc2Cl)C(=O)NCCCC(=O)O)cc1	i	·	5.6	-0.57
Cc1[nH][nH]c(=O)c1C(c1ccc(-c2ccc(Cl)cc2Cl)o1)c1c(C)[nH][nH]c1=O	i	20.0	10.5*	-0.2
O=C(O)c1ccccc1Sc1c([N+](=O)[O-])cc(C(F)(F)F)cc1[N+](=O)[O-]	i	72.7*	6.3	-0.66
CCn1c(SCC(=O)c2c[nH]c3ccccc23)nc2cc(S(=O)(=O)N3CCOCC3)ccc21	i	59.5	-5.6	3.09*
CC(C)(C)c1ccc(CN2N=C(/C=C/c3ccccc3)CCC2=O)cc1	i	23.1	-3.3	-0.04
Cc1sc2ncnc(SCC(=O)NC3CC3)c2c1C	i	100.0*	2.3	0.56
COCCNC(=O)c1ccc(Cn2c(=S)[nH]c3cc4c(cc3c2=O)OCO4)cc1	i	36.4	-8.2	-0.33
COC(=O)N/N=C/c1cn(Cc2ccccc2Cl)c2ccccc12	i	18.9	-2.3	-0.24
Cc1cc(C(=O)COC(=O)Cc2n[nH]c(=O)c3ccccc23)c(C)n1-c1ccc2c(c1)OCCO2	i	6.1	-8.7	0.57
N#CCC(=O)Nn1c(=S)[nH]c2ccccc2c1=O	i	20.0	-8.7	1.45
Cc1ccc(NC(=O)/C=C/c2ccc([N+](=O)[O-])s2)c(C)c1	·	-179.4	-4.8	13.3*
Cc1nc(-c2cccc(NS(C)(=O)=O)c2)cs1	i	·	1.2	·
CCN(CCO)c1ncnc2c1sc1nc(CC(C)C)c3c(c12)CC(C)(C)OC3	i	11.6	9.7*	-1.02
COc1ccc(OCCn2cc(/C(N)=N/O)c3ccccc32)cc1	i	-28.6	-1.0	3.09*
COc1ccc(C2C=C(c3ccccc3)Nc3nnnn32)cc1 (centres undefined)	i	·	-3.1	-1.29
CC1CC1C(=O)OCC(=O)NC(=O)NC12CC3CC(CC(C3)C1)C2 (centres undefined)	i	100.0*	-0.6	-1.22
Cn1c(CCc2ccccc2)nnc1SCC(=O)N1CCOCC1	i	-322.2	1.3	·
CC(C(=O)Nc1ccc(S(=O)(=O)N2CCOCC2)cc1)N1CCN(c2ccccn2)CC1 (centres undefined)	i	0.0	13.3*	0.39
COc1ccc(C(=O)Nn2cnnc2)cc1OC	i	·	·	4.36*
Cc1ccc(/C=C(\C#N)c2nc3ccccc3[nH]2)s1	i	96.2*	5.8	-0.92
Cc1cc(S(=O)(=O)NC2CCCCC2)c(C)s1	i	·	1.2	3.49*
SMILES	HSV augment	INS promoter inh	HMGR II inh	Insulin prom up
CC(C)(C)Nc1nc(N2CCCC2)nc(N2CCCC2)n1	i	-28.6	-2.6	-1.36
CCC(C)(C)C(=O)Nc1cc([N+](=O)[O-])ccc1F	i	-13.3	12.1*	0.27
CCOC(=O)c1nnn(-c2nonc2N)c1-c1ccccc1	i	-61.5	0.9	0.14
CC(C)Cc1nc2sc3c(c2c(=O)n1N)CC(C)(C)OC3	i	·	·	-0.19
CC(C)CCNC(=O)CO/N=C/c1ccccc1OC(F)F	i	·	-1.2	0.18
COC(=O)c1ccc(NC(=O)CN(C)Cc2cccc(F)c2)cc1	i	·	10.6*	-0.43
O=C(NCc1cn2ccccc2n1)c1ccco1	i	·	-7.3	3.67*
CCCCC1=C([O-])C2N=CC=CC2=[N+](c2ccccn2)C1=O (centres undefined)	i	-15.2	-6.5	-0.34
Cc1ccccc1NC(=S)NCc1ccc2c(c1)cc(C)n2C	i	-21.9	15.3*	0.48
Cc1ccc(/C=C2/NC(=O)N(c3ccccc3)C2=O)o1	i	-22.6	-1.4	0.13
COC(=O)CSc1nc2ccccn2c(=O)c1C=O	i	2.9	-3.5	·
CCCCCN1N=C(C)CC1=O	i	66.7*	-3.1	-0.64
Cc1ccc(/C=N/Nc2ccnc3cc(Cl)ccc23)c(C)c1	i	·	-6.7	-1.45
COC(=O)c1[nH]c2ccccc2c1NC(=O)c1c(F)cccc1F	i	·	·	-0.89
O=C(NCCCn1ccnc1)Nc1ccc(Cl)cc1	i	76.9*	0.7	0.02
